Compounds with a hit are over-represented: about 18% of the library has one in this group of screens.
DT40 TDP1 CPT = qHTS for Inhibitors of human tyrosyl-DNA phosphodiesterase 1 (TDP1): qHTS in cells in presence of CPT; Potency, µM (top dose mostly 46.2 µM), without a hit: at the top dose activity change, negative = growth inhibition, usual class: inhibitors; 12% of 420,000 active; chicken DT40 Tdp1-/-;hTDP1 cells + 20 nM CPT, ATP luminescence, 48 h; note: potency is the fitted concentration of half-maximal effect; % is set by controls: 0 for no effect and ±100 for the full control effect; nearly all actives have a fitted effect of over 55% in size
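Chicken DT40 Tdp1-/- cells complemented with human TDP1, 400 cells/well, exposed to compounds plus 20 nM camptothecin for at least 48 h at 37 C; viability read as ATP content by CellTiter-Glo luminescence.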
TGFb inhibitor = qHTS for Inhibitors of TGF-b; Potency, µM (top dose mostly 46.1 µM), without a hit: at the highest dose activity, negative = inhibition, usual class: inhibitors; 1.2% of 410,000 active; AID 588855, 2011; HepG2 CAGA-GFP TGF-b/SMAD3 reporter, GFP fluorescence, 18 h; TGF-beta stimulated, 500 pg/mL final; note: potency is the fitted concentration of half-maximal effect; % is set by controls: 0 for no effect and ±100 for the full control effect; nearly all actives have a fitted effect of over 65% in size
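Read-out: total well GFP (ex488/em500-530) summed from mean per-cell fluorescence. Cells: HEPG2 CAGA-GFP, 1% FBS DMEM, 18 h at 37 degrees C with 500 pg/mL final TGF-beta. Unstimulated wells served as the full-inhibition control; stimulated DMSO wells = 0%.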
IL-1B inflam inh = qHTS for Inhibitors of Inflammasome Signaling: IL-1-beta AlphaLISA Primary Screen; THP-1 LPS/ATP IL-1B secretion, AlphaLISA, 16 h; stronger effect = lower value; activity change, % at 57.5 µM; 4.7% of 360,000 active; AID 743279, 2014; in the data active = activity change below about -50%; inconclusive = mostly about -30% to -49%; note: % is set by controls: 0 for no effect and ±100 for the full control effect
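THP-1 cells pretreated 1 hr with compounds (up to 57.5 uM final), then stimulated with LPS (250 ng/mL final) plus ATP (1.25 mM final); secreted IL-1B measured by AlphaLISA after 16 hr, decreased signal indicating inhibition.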
TDP1 cell noCPT = qHTS for Inhibitors of human tyrosyl-DNA phosphodiesterase 1 (TDP1): qHTS in cells in absence of CPT; DT40 Tdp1-/- hTDP1 cells, no CPT, ATP luminescence, 48 h; Potency, µM (titrated, usually from 46.2 µM), without a hit: at the top dose activity change, negative = growth inhibition, usual class: inhibitors; 15% of 420,000 active; note: potency is the fitted concentration of half-maximal effect; % is set by controls: 0 for no effect and ±100 for the full control effect; nearly all actives have a fitted effect of over 55% in size
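Chicken DT40 Tdp1-/- cells stably complemented with human TDP1 were seeded at 400 cells/well with DMSO in place of 20 nM camptothecin. After compound pinning, cells grew at least 48 hr at 37 °C; viability read by CellTiter-Glo luminescence.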
HepG2 tox = qHTS for Inhibitors of TGF-b: Cytotox Counterscreen. HepG2 CAGA-GFP viability, ATP luminescence, 18 h. Potency, µM (highest dose often 46.1 µM), without a hit: at the highest dose activity change, negative = cytotoxicity, actives largely listed as cytotoxic. 0.76% of 410,000 active. AID 588856, 2011; note: potency is the fitted concentration of half-maximal effect
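CellTiter-Glo luminescence gave cytotoxicity after 18 hours at 37 degrees C. The cells were HepG2 CAGA-GFP in 1% FBS DMEM, stimulated with 500 pg/mL TGF-beta after compound addition. %Activity was normalised to no-cell wells (complete cell-killing) and DMSO (no toxicity), and curves were fitted and classified.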
TDP1 block = qHTS Assay for Inhibitors of Tyrosyl-DNA Phosphodiesterase (TDP1); Potency, µM (titrated, usually from 130 µM), without a hit: at the highest dose activity change, negative = inhibition, hits mostly inhibitors; 0.28% of 350,000 active; recombinant TDP1, AlphaScreen DNA substrate cleavage; Tyrosyl-DNA phosphodiesterase 1 (Homo sapiens), Q9NUW8; note: potency is the fitted concentration of half-maximal effect; % is set by controls: 0 for no effect and ±100 for the full control effect; nearly all actives have a fitted effect of over 40% in size
Target sequence (Q9NUW8 whole entry, looked up): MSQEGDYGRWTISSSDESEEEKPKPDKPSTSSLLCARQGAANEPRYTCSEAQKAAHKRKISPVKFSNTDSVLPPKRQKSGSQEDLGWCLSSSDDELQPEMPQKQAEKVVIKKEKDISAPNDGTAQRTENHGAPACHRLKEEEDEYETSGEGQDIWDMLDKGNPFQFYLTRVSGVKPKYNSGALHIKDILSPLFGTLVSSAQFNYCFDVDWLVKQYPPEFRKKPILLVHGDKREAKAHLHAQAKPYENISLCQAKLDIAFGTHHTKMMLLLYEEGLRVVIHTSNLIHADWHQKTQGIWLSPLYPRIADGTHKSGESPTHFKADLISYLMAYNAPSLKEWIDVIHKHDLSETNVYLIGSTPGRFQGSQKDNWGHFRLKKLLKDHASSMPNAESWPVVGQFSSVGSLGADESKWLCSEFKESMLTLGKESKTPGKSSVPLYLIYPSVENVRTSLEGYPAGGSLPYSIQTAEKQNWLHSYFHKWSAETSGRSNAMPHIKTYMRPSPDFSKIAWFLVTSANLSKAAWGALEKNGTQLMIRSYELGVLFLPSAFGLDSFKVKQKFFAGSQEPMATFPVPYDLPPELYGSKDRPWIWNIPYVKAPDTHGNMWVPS
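Compounds were preincubated with Tdp1 (1 nM final) for 15 min at room temperature before substrate (15 nM final) started a 5 min reaction; beads (10 ug/ml final) were then added for 10 min before AlphaScreen detection.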
Active calls of the source: *; [ ] = dose if it differs, or a comment. Unless noted, calls come from the whole dose curve; as a rule, active = well fitted curve in the direction sought with a large enough effect; inconclusive = small, poorly fitted or top-dose-only effect, or another doubt; inactive = no such curve, though single readings can be large; an effect the other way counts as inactive or inconclusive.

What do the screens show for `O=c1c[n+]([O-])c2ccccc2n1OCc1c(F)cccc1F`?
DT40 TDP1 CPT: 13µM*; TGFb inhibitor: 0%; IL-1B inflam inh: 8; TDP1 cell noCPT: 21µM*; HepG2 tox: 17%; TDP1 block: 5%

How did CN(C)CCCNc1nc2sc3c(c2c(=O)n1CCc1ccccc1)CCCCC3 do in these assays?
DT40 TDP1 CPT: inconclusive; TGFb inhibitor: 2%; TDP1 cell noCPT: 16µM*; HepG2 tox: -99%; TDP1 block: 3%

What do the screens show for `O=C(CN1CCN(Cc2ccc(F)cc2Cl)S1(=O)=O)Nc1ccc(F)cc1`?
DT40 TDP1 CPT: 12µM*; TGFb inhibitor: inconclusive; TDP1 cell noCPT: 15µM*; HepG2 tox: -24%; TDP1 block: 3%

What do the screens show for `CC(NC(=O)c1cc(F)ccc1F)c1nnc2n1CCN(Cc1cccs1)CC2` (configuration not stated)?
DT40 TDP1 CPT: 1%; TDP1 cell noCPT: 1%

Results for CCOc1ccc(N2C(=O)CC(NC3CCN(C(=O)c4ccc(F)cc4)CC3)C2=O)cc1 (configuration not stated) ?
DT40 TDP1 CPT: inconclusive; TGFb inhibitor: 0%; IL-1B inflam inh: 3; TDP1 cell noCPT: inconclusive; HepG2 tox: 2%; TDP1 block: 1%[56.1 µM]

What do the screens show for `CCOC(=O)c1cc(-c2ccccc2)n(CC(=O)Nc2ccc(CC)cc2)c1C`?
DT40 TDP1 CPT: 8.2µM*; TGFb inhibitor: 0%; TDP1 cell noCPT: 16µM*; HepG2 tox: -36%; TDP1 block: 0%

How did COc1ccc(CNC(=O)c2cc3ccccn3n2)c(OC)c1 do in these assays?
DT40 TDP1 CPT: inconclusive; TGFb inhibitor: 4%; TDP1 cell noCPT: inconclusive; HepG2 tox: -10%; TDP1 block: 0%

What do the screens show for `CC(=O)N1CCSc2ccc(S(=O)(=O)Nc3ccc(C)cc3)cc21`?
DT40 TDP1 CPT: inconclusive; TGFb inhibitor: 0%; IL-1B inflam inh: 16; TDP1 cell noCPT: -16%; HepG2 tox: -20%; TDP1 block: 5%

What do the screens show for `CC1(C)C2CCC1(CS(=O)(=O)NCc1ccc(S(N)(=O)=O)cc1)C(=O)C2` (configuration not stated)?
DT40 TDP1 CPT: 1%; TGFb inhibitor: -3%; IL-1B inflam inh: 30; TDP1 cell noCPT: 0%; HepG2 tox: 0%; TDP1 block: 3%

How did COC(=O)[C@@]12C[C@@H](CC(=O)NCc3ccc(OC)c(OC)c3)C(=O)N(Cc3ccco3)C1=CCC(C)(C)C2 do in these assays?
DT40 TDP1 CPT: inconclusive; IL-1B inflam inh: -15; TDP1 cell noCPT: inconclusive

How did CN(C)c1ncnc2ccc(-c3cccc(C#N)c3)cc12 do in these assays?
DT40 TDP1 CPT: 26µM*; TDP1 cell noCPT: inconclusive

How did CC(C)NC(=O)C1(C)CN(S(C)(=O)=O)CC(=O)N1Cc1cccs1 (configuration not stated) do in these assays?
DT40 TDP1 CPT: 0%; IL-1B inflam inh: 25; TDP1 cell noCPT: inconclusive

Results for CN1CCc2cc(O)c(O)cc2C1Cc1ccc(O)c(O)c1 (configuration not stated) ?
TDP1 block: 4%

How did CC(=O)N1CCN(c2ccccc2NC(=O)c2cc(Br)ccc2Cl)CC1 do in these assays?
DT40 TDP1 CPT: -25%; TGFb inhibitor: -21%; IL-1B inflam inh: -5; TDP1 cell noCPT: inconclusive; HepG2 tox: 10%; TDP1 block: 2%

What do the screens show for `CCN(CC)C(=O)C1=C(C)N(Cc2ccc(OC)cc2)C(=O)C(CC(=O)NC2CC2)C1` (configuration not stated)?
DT40 TDP1 CPT: -7%; TGFb inhibitor: 0%; IL-1B inflam inh: 4; TDP1 cell noCPT: -5%; HepG2 tox: -4%

Results for COc1ccc(C2CC(c3ccc(OC)c(OC)c3)=NN2C(=O)c2ccccc2)cc1 (configuration not stated) ?
DT40 TDP1 CPT: -25%; TGFb inhibitor: -14%; IL-1B inflam inh: -12; TDP1 cell noCPT: -22%; HepG2 tox: -8%

What do the screens show for `Cc1cccc(-n2c3nc(=O)n(C)c(=O)c-3cc3c(Cl)cccc32)c1C`?
DT40 TDP1 CPT: 6%; TGFb inhibitor: 1%; TDP1 cell noCPT: -2%; HepG2 tox: 5%; TDP1 block: -7%

Results for O=C(c1cc(S(=O)(=O)N2CCC3(CC2)OCCO3)ccc1F)N1CCCCC1 ?
DT40 TDP1 CPT: -7%; TGFb inhibitor: -9%; IL-1B inflam inh: -60*; TDP1 cell noCPT: 13%; HepG2 tox: -7%; TDP1 block: 0%

What do the screens show for `COc1ccccc1-c1cnc(C(O)c2ccc(C(C)(C)C)cc2)[nH]1` (configuration not stated)?
DT40 TDP1 CPT: inconclusive; TGFb inhibitor: inconclusive; IL-1B inflam inh: -14; TDP1 cell noCPT: 18µM*; HepG2 tox: -31%

Results for CCc1ccc(NC(=O)C(CC)Sc2nc3cc4c(cc3c(=O)n2Cc2ccco2)OCO4)cc1 (configuration not stated) ?
DT40 TDP1 CPT: 18µM*; TGFb inhibitor: 0%; IL-1B inflam inh: 0; TDP1 cell noCPT: inconclusive; HepG2 tox: -42%; TDP1 block: 1%

How did CCOCCCNc1nc(C(F)(F)F)nc2c1nnn2Cc1ccccc1Cl do in these assays?
DT40 TDP1 CPT: 18µM*; TGFb inhibitor: -17%; IL-1B inflam inh: -20; TDP1 cell noCPT: 15µM*; HepG2 tox: -99%

How did CCOc1ccccc1NC(=S)NC1CC2CCC1C2 (configuration not stated) do in these assays?
DT40 TDP1 CPT: inconclusive; TGFb inhibitor: -19%; IL-1B inflam inh: 12; TDP1 cell noCPT: 21µM*; HepG2 tox: -1%

High-throughput results as filed in PubChem BioAssay.
